Assay results published in PubChem BioAssay AID1159580 (chemical genetic matrix, 2015).
Where “and” joins values, the source holds several entries; their conditions need not be identical. Equal entries are not always repeated. Hit rate of the full screen: of about 5,500 compounds, about 2,000 (36%) were called active. Inconclusive results (about 18%) are left out. No stated cut-off is given here; in the data, active means normalized growth mostly below about 0.91 (no sharp cut-off); inconclusive means no clear call, values can overlap the other calls; inactive means mostly above about 0.92. The list shows a part of the results.

Test: chemical genetic growth profiling, strain panel (AID 1159580);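 further: tested at 20 µM; growth read once vehicle control cultures reached saturation at 30 °C; 1 = growth at the plate median or of vehicle wells; lower values mean less growth of the strain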
Conditions: S. cerevisiae deletion strains, growth OD

Measured: normalized growth

CCCCC1=NC2(CCCC2)C(=O)N1Cc1ccc(-c2ccccc2-c2nn[nH]n2)cc1
inactive: locus YAL013W, strain DEP1, active compounds read low 0.984 | locus YAL021C, strain ccr4, active compounds read low 1.01 | locus YAL026C, strain drs2, active compounds read low 1.01 | locus YAL030W, strain snc1, active compounds read low 1.02 | locus YBL061C, strain skt5, active compounds read low 1.02 | locus YBR009C, strain hhf1, active compounds read low 1.01 | locus YBR021W, strain FUR4, active compounds read low 0.985 | locus YBR023C, strain chs3, active compounds read low 1.01 | locus YBR171W, strain sec66, active compounds read low 1.02 | locus YBR229C, strain ROT2, active compounds read low 0.938 | locus YBR231C, strain swc5, active compounds read low 1.03 | locus YBR279W, strain paf1, active compounds read low 1.01 | locus YCL011C, strain gbp2, active compounds read low 1.03 | locus YCL016C, strain dcc1, active compounds read low 1.01 | locus YCL029C, strain bik1, active compounds read low 0.993 | locus YCL069W, strain vba3, active compounds read low 1.02 | locus YCR088W, strain abp1, active compounds read low 1.02 | locus YDL005C, strain med2, active compounds read low 1.03 | locus YDL035C, strain GPR1, active compounds read low 0.974 | locus YDL040C, strain nat1, active compounds read low 1.02 | locus YDL074C, strain BRE1, active compounds read low 1 | locus YDL101C, strain DUN1, active compounds read low 0.99 | locus YDL134C, strain PPH21, active compounds read low 0.988 | locus YDL185W, strain tfp1, active compounds read low 0.987 | locus YDL192W, strain arf1, active compounds read low 0.985 | locus YDR001C, strain nth1, active compounds read low 1 | locus YDR069C, strain doa4, active compounds read low 1.02 | locus YDR101C, strain arx1, active compounds read low 0.998 | locus YDR137W, strain rgp1, active compounds read low 1.01 | locus YDR150W, strain NUM1, active compounds read low 0.97 | locus YDR159W, strain sac3, active compounds read low 1.02 | locus YDR162C, strain NBP2, active compounds read low 0.982 | locus YDR195W, strain ref2 1.02 | locus YDR297W, strain sur2, active compounds read low 1.02 | locus YDR318W, strain mcm21, active compounds read low 1 | locus YDR334W, strain swr1, active compounds read low 1.02 | locus YDR335W, strain msn5, active compounds read low 1 | locus YDR388W, active compounds read low 0.999 | locus YDR392W, strain spt3, active compounds read low 1.01 | locus YDR502C, strain sam2, active compounds read low 0.982 | locus YEL003W, strain gim4, active compounds read low 1.01 | locus YEL037C, strain rad23, active compounds read low 1.02 | locus YEL061C, strain CIN8 (second series), active compounds read low 1.03 | locus YEL061C, strain CIN8, active compounds read low 0.979 | locus YER015W, strain faa2, active compounds read low 1.02 | locus YER016W, strain bim1, active compounds read low 1.01 | locus YER110C, active compounds read low 0.977 | locus YER111C, strain swi4, active compounds read low 1 | locus YER155C, strain BEM2 (second series), active compounds read low 1.05 | locus YER155C, strain BEM2, active compounds read low 1.01 | locus YER167W, strain BCK2, active compounds read low 0.976 | locus YFR010W, strain ubp6, active compounds read low 1.02 | locus YGL078C, strain dbp3, active compounds read low 0.969 | locus YGL086W, strain mad1, active compounds read low 0.988 | locus YGL167C, strain pmr1, active compounds read low 1.02 | locus YGL173C, strain kem1, active compounds read low 1.02 | locus YGL227W, strain vid30, active compounds read low 1.01 | locus YGL240W, strain doc1, active compounds read low 0.993 | locus YGL248W, strain PDE1, active compounds read low 0.979 | locus YGL253W, strain hxk2, active compounds read low 1.01 | locus YGR078C, strain PAC10, active compounds read low 1.02 | locus YGR135W, strain pre9, active compounds read low 1.02 | locus YGR229C, strain SMI1, active compounds read low 1.01 | locus YGR252W, strain gcn5, active compounds read low 0.931 | locus YHR013C, strain ard1, active compounds read low 1.01 | locus YHR027C, strain rpn1, active compounds read low 1.01 | locus YHR030C, strain SLT2, active compounds read low 0.994 and 0.967 | locus YHR079C, strain IRE1 (second series), active compounds read low 0.989 | locus YHR079C, strain IRE1, active compounds read low 0.973 | locus YHR094C, strain hxt1, active compounds read low 0.992 | locus YHR129C, strain ARP1, active compounds read low 1 | locus YHR142W, strain chs7, active compounds read low 1.01 | locus YHR200W, strain rpn10, active compounds read low 0.99 | locus YIL066C, strain RNR3, active compounds read low 0.974 | locus YIL073C, strain SPO22, active compounds read low 1.01 | locus YIL125W, strain kgd1, active compounds read low 0.966 | locus YIR030C, strain dcg1, active compounds read low 0.978 | locus YJL092W, strain hpr5, active compounds read low 1.01 | locus YJL095W, strain BCK1 (second series), active compounds read low 1.02 | locus YJL095W, strain BCK1, active compounds read low 1.06 and 1.01 | locus YJL115W, strain asf1, active compounds read low 0.999 | locus YJL129C, strain trk1, active compounds read low 1.01 | locus YJL134W, strain LCB3, active compounds read low 0.98 | locus YJL154C, strain vps35, active compounds read low 1.01 | locus YJL164C, strain tpk1, active compounds read low 0.997 | locus YJL166W, strain qcr8, active compounds read low 1.03 | locus YJL168C, strain set2, active compounds read low 0.993 | locus YJL187C, strain SWE1 (second series), active compounds read low 1.01 | locus YJR043C, strain POL32, active compounds read low 1.02 | locus YJR066W, strain TOR1, active compounds read low 0.953 | locus YJR075W, strain HOC1, active compounds read low 1.01
